ADAM10 inh = ADAM10 inhibition, QFRET primary screen; AID 720582; inhibition, % at 7 µM; recombinant ADAM10, EDANS/DABCYL FRET peptide cleavage, 3 h; O14672; 0.62% of 370,000 active;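 active = inhibition above a per-campaign cutoff equal to the mean of compounds falling between control-based bounds plus 3 SD, cut at about 20% in these data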;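 also: 0% = DMSO wells while the 100% control is not disclosed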
GRIN3A LBD mod = modulators (binders) of human NR3A ligand-binding domain. NR3A LBD differential scanning fluorimetry, Tm shift; 0% = protein alone, 100% = glycine-bound protein. Tm shift relative to glycine control, % at 25 µM. 2.5% of 340,000 active;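 active = melting temperature shift of at least 10% of the positive control shift, at one fixed dose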
ADAM17 inh = inhibitors of human ADAM17. recombinant ADAM17, EDANS/DABCYL FRET peptide cleavage. inhibition, % at 6.95 µM. 0.83% of 370,000 active. AID 720648;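 active = inhibition above the mean of compounds lying between control limits plus 3 SD, set per campaign, cut at about 8.5% in these data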;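 also: 0% = DMSO-only wells as the low control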
KLK7 zymogen act = proKLK7 (human) activation, primary screen; purified proKLK7, EDANS-DABCYL substrate fluorescence; 100% is mature enzyme control, 0% vehicle; activation, % at 7 µM; 0.9% of 370,000 active;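 active = activation above the mean of all tested compounds plus 3 SD, computed per campaign excluding outliers beyond control limits, cut at about 13% in these data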
Target sequence (P49862 whole entry, looked up): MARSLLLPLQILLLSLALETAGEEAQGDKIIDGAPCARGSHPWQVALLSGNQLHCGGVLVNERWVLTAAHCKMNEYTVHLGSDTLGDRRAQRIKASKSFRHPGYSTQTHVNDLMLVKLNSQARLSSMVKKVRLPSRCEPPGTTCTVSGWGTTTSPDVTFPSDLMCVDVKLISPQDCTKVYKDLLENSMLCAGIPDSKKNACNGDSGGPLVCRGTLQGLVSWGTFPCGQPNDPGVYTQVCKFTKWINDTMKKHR
FAS TE block = blocks the thioesterase domain of human fatty acid synthase; recombinant FAS-TE, OMFH fluorogenic substrate, fluorescence endpoint; P49327; AID 602261; 0.67% of 360,000 active; inhibition, % at 15 µM;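 active = compounds whose normalised, plate-corrected inhibition of enzyme fluorescence in the single-dose primary screen is 50% or more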;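 also: 0% = DMSO with enzyme and 100% = substrate without enzyme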
ADAM10 ctr = inhibits human ADAM10 in ADAM17 exosite counter-screen. 47% of 2,900 active. shares compounds with ADAM17 inh. recombinant ADAM10, EDANS/DABCYL FRET peptide cleavage, 3 h. inhibition, % at 6.95 µM;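 active = mean inhibition over the triplicate runs exceeds the activity threshold set in the earlier primary screen, cut at about 20% in these data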;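 also: 0% = DMSO wells and 100% = marimastat wells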
ADAM17 confirm = human ADAM17 inhibition, confirmation. shares compounds with ADAM17 inh. recombinant ADAM17, EDANS/DABCYL QFRET peptide cleavage. inhibition, % at 6.95 µM. 65% of 2,900 active. AID 743257;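 active = mean inhibition across replicates above the hit cutoff set in the primary screen, cut at about 8.5% in these data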;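 also: 0% = DMSO wells and 100% = marimastat wells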
* marks the source's active call; other numbers are inactive results; . = not tested or not shown. Most compounds without a hit are left out; they make up all but 4.6% or so of the library.

SMILES	ADAM10 inh	GRIN3A LBD mod	ADAM17 inh	KLK7 zymogen act	FAS TE block	ADAM10 ctr	ADAM17 confirm
COc1ccc(/C(C)=N\NC(=O)c2ccco2)cc1	-3	.	-3	0	.	.	.
c1ccc(CNc2nc(-c3ccccn3)nc3ccccc23)cc1	-27	-2	-15	0	-4	.	.
Cc1nc2ccc(S(=O)(=O)NCC(=O)N(C)Cc3ccccc3Cl)cc2s1	-9	.	-4	0	.	.	.
Cc1cc(Cn2nnc(-c3ccc(Br)cc3)n2)cc(C)c1O	2	3	11*	0	33	13	7
CC1CC(C)CN(C(=O)COC(=O)COc2ccccc2C#N)C1 (stereo not given)	4	2	9.7*	0	-6	22*	11*
Cc1cnc(C(=O)OC(C)C(=O)Nc2ccc3c(c2)OCCO3)cn1 (stereo not given)	8	1	9.9*	0	-4	5	14*
COc1cccc(OCC(O)CN2CCN(C(c3ccccc3)c3ccccc3)CC2)c1 (stereo not given)	6	2	-2	0	9	.	.
Cc1ccc(S(=O)(=O)N2C3CCCCC3O[C@H]2CC(=O)c2ccc(F)cc2)cc1 (stereo not given in full)	13	.	9.6*	1	.	9	6
CCOC(=O)C1=CN(Cc2cccc(F)c2)S(=O)(=O)NC1c1ccc2ccccc2c1 (stereo not given)	20	8	9.8*	0	23	15	11*
N#C/C(=C\c1cccc([N+](=O)[O-])c1)C(=O)NCc1cccnc1	-17	-3	-4	0	12	.	.
O=S(=O)(c1ccccc1F)N1CCC(c2nc3ccccc3o2)CC1	-3	.	9.1*	0	.	13	4
C#CCn1c(S(=O)(=O)Cc2ccc(F)cc2)nc(-c2ccccc2)c1-c1ccccc1	16	2	8.7*	0	34	22*	16*
Cc1ccccc1NC(=O)Cc1nc(COC(=O)c2ccc(Cl)nc2)cs1	-10	1	8.7*	0	-14	7	5
COc1ccc(C2c3ccc4ccccc4c3Oc3ncn(CCO)c(=N)c32)cc1OC (stereo not given)	.	-2	.	.	-4	.	.
Oc1c(Cl)cc(Cl)cc1/C=N/Nc1ncc(Br)cn1	-9	-1	-4	1	9	.	.
O=C(C1=C[C@@H](C2CCCCC2)C[C@@H](OCc2ccc(CO)cc2)O1)N1CCN(Cc2ccc3c(c2)OCO3)CC1	18	-5	10*	1	26	27*	18*
COC(=O)[C@@]12CCCCC3=C1N(CCC3)C(=O)[C@H]2CC(=O)NCC1CCCCC1	3	.	-2	0	.	.	.
Fc1ccc(-c2n[nH]c(=S)n2N=Cc2ccc(-c3ccccc3)cc2)cc1	-6	.	-2	0	.	.	.
CCOC(=O)c1cn[nH]c1NC(=S)Nc1ccc(OC)cc1	0	-11	-3	0	-139	.	.
C[C@H]1CCCN1c1cccc2c1S(=O)(=O)N(C1CC1)CCCO2	-9	.	-5	0	.	.	.
C=CCn1c(SCC(=O)OC(C)C)nnc1-c1ccc(C)cc1	-10	.	-4	0	.	.	.
C=CCN=C1NC(CCc2ccccc2)C(C(=O)OC)=C(C)N1Cc1ccccc1C(F)(F)F (stereo not given)	-11	.	-4	0	.	.	.
CCC(C)NC(=O)c1cccc(OCc2c(C)noc2C)c1 (stereo not given)	-1	0	0	0	-8	.	.
Cc1cc(=O)[nH]c(SCC(=O)Nc2cccc(C)c2C)n1	-3	.	-2	0	.	.	.
c1ccc(-n2c(SCc3cccc4ccccc34)nnc2-c2ccccn2)cc1	3	.	9.2*	0	.	14	12*
